High-throughput results as filed in PubChem.
A selection: hits, their analogues and other compounds. The true share with any hit is near 21%.
CHX counter: counter-screen for Shiga toxin inhibitors: cycloheximide protein synthesis inhibition | max response, % | 300,000 compounds, 12% hits | cell reporter, cycloheximide protein synthesis inhibition counterscreen; in the data active = max response mostly above about 13%, no sharp cut-off; inactive = mostly below about 14%; also: read at 38.3 µM for the half of the compounds with a filed dose
NS1 function inh: influenza NS1 inhibition | Potency, µM (titrated, usually from 46.1 µM) | 270,000 compounds, 0.4% hits | AID 2326; calls by dose curve; also: actives are rising curves; nearly all actives have a fitted effect of over 50% in size
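In this qHTS, NS1 from influenza A is expressed in budding yeast, where it slows growth. Cells are switched from glucose to 2% galactose medium (pH 6.0, -URA), treated with compound, and growth recovery is read at OD600.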
Pf growth 48h: inhibits P. falciparum growth in the first generation, 48 h | 310,000 compounds, 5.9% hits | Potency, µM (titrated, usually from 28.7 µM), most hits filed as inhibitors | P. falciparum luciferase growth in erythrocytes, 48 h
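First compound was added to culture medium, then infected red cells at 0.1% parasitemia and 2% hematocrit (final). After incubation at 37 C under 5% CO2, luciferase detection reagent was dispensed and light output recorded.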
Shiga inhibitor: inhibitors of Shiga toxin in Vero cells; Vero cells, Shiga toxin protein synthesis inhibition reporter; inhibition, % at 38.7 µM; 290,000 compounds, 9.2% hits; AID 2315; in the data active = inhibition mostly above about 28%, no sharp cut-off; inactive = mostly below about 43%
Giardia FBPA inh: Giardia lamblia aldolase inhibition; A8B2U2; purified Giardia FBPA; Potency, µM (titrated, usually from 59.6 µM), actives largely listed as inhibitors; 290,000 compounds, 0.71% hits; AID 2451; also: nearly all actives have a fitted effect of over 55% in size
Target sequence (A8B2U2 whole entry, looked up): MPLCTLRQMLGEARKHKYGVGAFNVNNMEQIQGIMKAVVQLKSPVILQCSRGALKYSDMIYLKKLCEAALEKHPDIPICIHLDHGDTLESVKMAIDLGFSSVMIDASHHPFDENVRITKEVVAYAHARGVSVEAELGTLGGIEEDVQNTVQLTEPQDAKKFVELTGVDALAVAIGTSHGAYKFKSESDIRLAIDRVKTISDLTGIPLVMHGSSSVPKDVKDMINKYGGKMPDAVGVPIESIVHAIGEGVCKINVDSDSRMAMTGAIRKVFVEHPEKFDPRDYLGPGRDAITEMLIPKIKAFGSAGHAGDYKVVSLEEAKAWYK
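40 nM FBPA preincubated 10 min at RT with compound (up to 57.5 uM final), then substrate plus GAPDH/TPI/NAD/arsenate coupling and diaphorase/resazurin added. Fluorescence read after 20 min at RT, 525/598 nm.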
Pf growth 96h: P. falciparum growth inhibition at 96 hours; P. falciparum luciferase reporter growth, 96 h; Potency, µM (titrated, usually from 28.7 µM), usual class: inhibitors; 320,000 compounds, 6.9% hits
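Two parasite generations (96 h, 37 C, 5% CO2) of compound exposure in infected erythrocytes (0.05% parasitemia, 2% hematocrit). Luciferase-reporter P. falciparum; decreased luminescence indicates inhibited growth, aimed at apicoplast-acting delayed death.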
Large screens that a line does not name were inactive. Unless noted, calls follow the shape of the dose curve; as a rule, active = well fitted curve in the direction sought with a large enough effect; inconclusive = small, poorly fitted or top-dose-only effect, or another doubt; inactive = no such curve, though single readings can be large; an effect the other way counts as inactive or inconclusive.

CC(=O)c1ccc2c(c1)C1C(Cl)C(Sc3ccccc3[N+](=O)[O-])CC1C(C(=O)O)N2 (stereo unspecified)	Pf growth 96h 2.6µM
Cc1cc(NC(=O)c2ccc(S(=O)(=O)N(C)CC3CCCO3)cc2)no1 (stereo unspecified)	Pf growth 48h inconclusive (no result: NS1 function inh)
Cc1nc(Cl)c(N=Cc2cccc([N+](=O)[O-])c2)c(Cl)n1	none
Cn1c(CNC(=O)C2CCC(=O)N(CCc3cccc(F)c3)C2)nc2ccccc21 (stereo unspecified)	none
CCCCCn1c(CN2CCN(C(=O)OCC)CC2)nc2c1c(=O)[nH]c(=O)n2C	Pf growth 96h inconclusive
Cc1c(C(=O)Nc2cc(S(=O)(=O)N3CCOCC3)ccc2N2CCOCC2)oc2ccccc12	Pf growth 48h 10.4µM, Pf growth 96h inconclusive (no result: NS1 function inh)
CCOC(=O)Cc1csc(NC(=O)CSc2nnc(C)n2C)n1	Pf growth 96h 10.4µM
Cc1nn2c(N)c(-c3ccccc3)cnc2c1-c1ccc(Cl)cc1	CHX counter 38, Shiga inhibitor 112
COc1cc2c(cc1OC)C1O[C@](CCCCN3C(=O)c4ccccc4C3=O)(C2)OC2=C1C(=O)CCC2	Pf growth 48h 1.51µM, Pf growth 96h 1.51µM
Clc1ccc(OCc2nnc3n2N=C(c2ccc4c(c2)OCCO4)CS3)c(Cl)c1	CHX counter 15, Pf growth 48h inconclusive
Cc1cc(C)n(CCN(C)Cc2nc(Cc3ccccc3F)no2)n1	Pf growth 96h inconclusive
O=C(Nc1ccc(F)cc1)C1CCN(S(=O)(=O)c2cccs2)CC1	Pf growth 48h inconclusive (no result: NS1 function inh)
COC(=O)C(Cc1ccccc1)NC(=O)CNS(=O)(=O)c1ccc(Br)cc1 (stereo unspecified)	none (no result: NS1 function inh)
Cc1ccc(OC(C)C(=O)N(C)c2ccccc2)c([N+](=O)[O-])n1 (stereo unspecified)	none (no result: CHX counter, NS1 function inh, Shiga inhibitor, Giardia FBPA inh)
CN(C(=O)COC(=O)CCC(=O)c1ccc(Cl)cc1)c1c(N)n(Cc2ccccc2)c(=O)[nH]c1=O	Pf growth 96h 2.1µM (no result: CHX counter, NS1 function inh, Shiga inhibitor, Giardia FBPA inh)
CC1=CC(=NOC(=O)c2cccc([N+](=O)[O-])c2)C=C(C)C1=O	CHX counter 23, Pf growth 48h inconclusive, Giardia FBPA inh inconclusive (no result: Pf growth 96h)
CC1CCCN(S(=O)(=O)c2ccc(NC(=O)C3CCN(C(=O)C(C)(C)C)CC3)cc2)C1 (stereo unspecified)	Pf growth 48h 5.2µM, Pf growth 96h 6.6µM (no result: CHX counter, NS1 function inh, Shiga inhibitor, Giardia FBPA inh)
O=C(/C=C/c1ccccc1)Nn1cnnc1	Pf growth 96h 15µM
S=C(NCCNC(=S)Nc1ccccc1Cl)Nc1ccccc1Cl	Pf growth 48h 9.3µM, Giardia FBPA inh inconclusive, Pf growth 96h 9.3µM
Cn1cc(CN2CCC(Oc3ccc(C(=O)N4CCCC4)cc3)CC2)cn1	none
CCOC(=O)c1cnc2ccc(C)cc2c1N(C)Cc1ccccc1	Pf growth 48h inconclusive, Pf growth 96h inconclusive
O=C(Nc1ncccc1Cl)c1ccc2c(c1)OCCO2	CHX counter 32, Shiga inhibitor 84 (no result: NS1 function inh)
O=C(NCCCN1CCOCC1)c1ccc2c(c1)N(Cc1ccc(Cl)cc1)C(=O)c1ccccc1S2=O (stereo unspecified)	NS1 function inh inconclusive, Pf growth 48h inconclusive
N/C(=N\OC(=O)COc1ccc([N+](=O)[O-])cc1)c1ccncc1	none (no result: NS1 function inh)
CC(C)C[C@H](NC(=O)[C@H](CCCCN)NC(=O)[C@H](CCCNC(=N)N)NC(=O)[C@H](C)NC(=O)[C@H](CO)NC(=O)[C@H](CCCCN)NC(=O)[C@H](CCCNC(=N)N)NC(=O)[C@H](C)NC(=O)CNC(=O)[C@@H](NC(=O)[C@H](Cc1ccccc1)NC(=O)CNC(=O)CNC(=O)[C@@H](N)Cc1ccccc1)[C@@H](C)O)C(=O)N[C@@H](C)C(=O)N[C@@H](CC(N)=O)C(=O)N[C@@H](CCC(N)=O)C(=O)O	none (no result: NS1 function inh, Pf growth 48h, Pf growth 96h)
O=C(NC(=S)N1CCCCC1)C12CC3CC(CC(C3)C1)C2	Pf growth 96h inconclusive (no result: Pf growth 48h)
COC(=O)Cc1[nH]n(-c2ccccc2)c(=O)c1C=Nc1ccc(C)cc1	none
